Here are results for twelve compounds from PMC7826789 (International Journal of Molecular Sciences, 2021).

Each structure is given as a SMILES string.

Some test systems named below: HIPK2; HIPK3; HIPK4; HUNK; ICK; IGF1R.
Details in all cases: Compound Concentration (nM):1000
The subject of a further test is T1, HPK1.
T1 construct: gene MAP4K1

In another test the test system is T2, IKK-alpha.
T2 construct: gene CHUK

In the next test the test system is T3, IKK-beta.
T3 construct: gene IKBKB

Another test concerns T4, IKK-epsilon.
T4 construct: gene IKBKE
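Note: KINOMEscan scanMAX binding as percent activity remaining versus control; lower means stronger binding.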

Take `COc1cccc(-c2c[nH]c3c(N/N=C/c4ccncc4)ncnc23)c1` [GW814408X]: the “Percent Control” value with HIPK2 is 53%; with HIPK3, 27%; with HIPK4, 59%; in the test on HPK1 it was 70%; in the test on HUNK it was 73%; in the test on ICK, 33%. Also, the “Percent Control” value in the test on IGF1R is reported as 100%; in the test with IKK-alpha it was 87%; with IKK-beta it was 100%; in the test on IKK-epsilon it was 100%.
For the compound `COc1ccc2[nH]c3c4[nH]c5ccc(OC)cc5c4c4c(c3c2c1)C(=O)NC4=O` [GW296115X], the “Percent Control” value in the test on HIPK2 came out at 64%; in the test on HIPK3 it was 44%; with HIPK4, 70%; with HPK1, 90%; with HUNK it was 91%; in the test on ICK, 89%. Also, the “Percent Control” value with IGF1R is on record as 97%; in the test on IKK-alpha, 89%; in the test on IKK-beta, 87%; in the test with IKK-epsilon, 48%.
As for `CC(C)COC(=O)c1ccc2c(c1)/C(=C/Nc1ccc(S(N)(=O)=O)cc1)C(=O)N2` [GW416981X], the “Percent Control” value amounted to 75% with HIPK2; 63% in the test with HIPK3; 100% in the test on HIPK4; 48% in the test on HPK1; 100% in the test with HUNK; 44% with ICK. In addition, the “Percent Control” value in the test on IGF1R amounted to 100%; in the test on IKK-alpha, 69%; in the test on IKK-beta it was 100%; with IKK-epsilon it was 16%.
Consider `CN(C)c1cc2c(Nc3ccc4c(cnn4Cc4ccccc4)c3)ncnc2cn1` [GW282974X], for which the “Percent Control” value is listed as 90% with HIPK2; 100% in the test on HIPK3; 79% with HIPK4; 100% in the test with HPK1; 100% in the test with HUNK; 90% in the test with ICK. Also, the “Percent Control” value in the test on IGF1R is 100%; in the test on IKK-alpha it was 92%; in the test on IKK-beta it was 100%; with IKK-epsilon, 76%.
For the compound `CC1=C(C(=O)Nc2ccc3[nH]ncc3c2)C(c2ccc3ccccc3c2)CC(=O)N1` (stereo not drawn) [GSK270822A], the “Percent Control” value was 76% in the test on HIPK2; 79% in the test with HIPK3; 100% in the test with HIPK4; 87% in the test with HPK1; 91% in the test with HUNK; 84% in the test with ICK. In addition, the “Percent Control” value in the test with IGF1R turned out to be 85%; in the test with IKK-alpha it was 69%; in the test on IKK-beta, 72%; in the test with IKK-epsilon, 87%.
Consider `COc1cccc(-n2ncc3c(N/N=C/c4ccncc4)ncnc32)c1` [GW784752X], for which the “Percent Control” value with HIPK2 was 33%; in the test with HIPK3, 23%; in the test with HIPK4, 54%; in the test on HPK1 it was 100%; with HUNK, 95%; with ICK, 64%. Also, the “Percent Control” value with IGF1R was 100%; in the test on IKK-alpha it was 98%; in the test on IKK-beta, 94%; in the test on IKK-epsilon, 100%.
On to `CCn1c(-c2nonc2N)nc2c(C#CC(C)(C)O)nc(OCCNC)cc21.Cl` [GSK949675], for which the “Percent Control” value stood at 75% in the test on HIPK2; 47% in the test with HIPK3; 100% in the test on HIPK4; 100% with HPK1; 89% in the test with HUNK; 100% with ICK. Besides, the “Percent Control” value with IGF1R amounted to 100%; in the test with IKK-alpha, 91%; in the test on IKK-beta it was 98%; in the test with IKK-epsilon, 73%.
`NS(=O)(=O)c1ccc(Nc2ncc(-c3ccccc3)o2)cc1` [GW572399X]: the “Percent Control” value with HIPK2 is 72%; in the test with HIPK3 it was 75%; in the test on HIPK4 it was 100%; with HPK1, 100%; in the test on HUNK, 92%; with ICK, 89%. Moreover, the “Percent Control” value in the test on IGF1R is 100%; in the test on IKK-alpha, 90%; in the test on IKK-beta it was 100%; in the test with IKK-epsilon, 78%.
Turning to `COc1cc2ncnc(Nc3ccc4c(cnn4Cc4ccccc4)c3)c2cc1OC.Cl` [GW282449A], the “Percent Control” value in the test on HIPK2 was 100%; with HIPK3, 100%; in the test with HIPK4, 100%; in the test on HPK1, 100%; with HUNK it was 92%; with ICK, 100%. Moreover, the “Percent Control” value in the test on IGF1R, in the test with IKK-alpha, in the test with IKK-beta and in the test on IKK-epsilon was 100% throughout.
For `NS(=O)(=O)c1ccc(N/N=C2\C(=O)Nc3ccc(C(=O)NCc4ccncc4)cc32)cc1` [GW300657X], the “Percent Control” value is 9.9% with HIPK2; 12% with HIPK3; 81% in the test with HIPK4; 70% in the test on HPK1; 86% in the test with HUNK; 15% with ICK. Also, the “Percent Control” value in the test on IGF1R was found to be 95%; in the test on IKK-alpha it was 86%; in the test with IKK-beta it was 83%; with IKK-epsilon, 42%.
Turning to `Nc1ncnc2occ(-c3ccc(NC(=O)Nc4cc(C(F)(F)F)ccc4F)cc3)c12` [GW770249X], the “Percent Control” value with HIPK2 came out at 73%; with HIPK3, 29%; with HIPK4 it was 0%; in the test with HPK1, 16%; in the test on HUNK, 97%; in the test on ICK, 100%. The “Percent Control” value in the test with IGF1R turned out to be 100%; in the test on IKK-alpha, 18%; in the test with IKK-beta it was 75%; in the test on IKK-epsilon it was 69%.
Turning to `COc1cc(C)c(N(C)C(=O)CN(C)C)cc1Nc1nc(Nc2cccc(F)c2C(N)=O)c2cc[nH]c2n1` [GSK2219385], the “Percent Control” value in the test with HIPK2 came out at 100%; in the test on HIPK3 it was 100%; with HIPK4 it was 100%; in the test on HPK1, 100%; with HUNK, 100%; in the test on ICK, 89%. Moreover, the “Percent Control” value in the test on IGF1R stood at 7.7%; in the test on IKK-alpha it was 100%; in the test with IKK-beta it was 100%; in the test on IKK-epsilon, 61%.
